# Reference: PMC4336329 (PLoS ONE, 2015)
# About 14,000 (4.5%) of roughly 310,000 compounds showed an effect of 50% or more. Effects have a minus sign here. The full list was thinned out, with strong results kept by preference.
# Target: human ether-à-go-go-related gene (hERG) potassium channel (human, UniProt Q12809)
# Test: primary screen, population patch clamp on CHO cells stably expressing hERG; higher = less effect of the substance
# 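Further: peak tail current of the secondary pulse compared with the same well before compound.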
# Sequence of human ether-à-go-go-related gene (hERG) potassium channel (Q12809 whole entry, looked up): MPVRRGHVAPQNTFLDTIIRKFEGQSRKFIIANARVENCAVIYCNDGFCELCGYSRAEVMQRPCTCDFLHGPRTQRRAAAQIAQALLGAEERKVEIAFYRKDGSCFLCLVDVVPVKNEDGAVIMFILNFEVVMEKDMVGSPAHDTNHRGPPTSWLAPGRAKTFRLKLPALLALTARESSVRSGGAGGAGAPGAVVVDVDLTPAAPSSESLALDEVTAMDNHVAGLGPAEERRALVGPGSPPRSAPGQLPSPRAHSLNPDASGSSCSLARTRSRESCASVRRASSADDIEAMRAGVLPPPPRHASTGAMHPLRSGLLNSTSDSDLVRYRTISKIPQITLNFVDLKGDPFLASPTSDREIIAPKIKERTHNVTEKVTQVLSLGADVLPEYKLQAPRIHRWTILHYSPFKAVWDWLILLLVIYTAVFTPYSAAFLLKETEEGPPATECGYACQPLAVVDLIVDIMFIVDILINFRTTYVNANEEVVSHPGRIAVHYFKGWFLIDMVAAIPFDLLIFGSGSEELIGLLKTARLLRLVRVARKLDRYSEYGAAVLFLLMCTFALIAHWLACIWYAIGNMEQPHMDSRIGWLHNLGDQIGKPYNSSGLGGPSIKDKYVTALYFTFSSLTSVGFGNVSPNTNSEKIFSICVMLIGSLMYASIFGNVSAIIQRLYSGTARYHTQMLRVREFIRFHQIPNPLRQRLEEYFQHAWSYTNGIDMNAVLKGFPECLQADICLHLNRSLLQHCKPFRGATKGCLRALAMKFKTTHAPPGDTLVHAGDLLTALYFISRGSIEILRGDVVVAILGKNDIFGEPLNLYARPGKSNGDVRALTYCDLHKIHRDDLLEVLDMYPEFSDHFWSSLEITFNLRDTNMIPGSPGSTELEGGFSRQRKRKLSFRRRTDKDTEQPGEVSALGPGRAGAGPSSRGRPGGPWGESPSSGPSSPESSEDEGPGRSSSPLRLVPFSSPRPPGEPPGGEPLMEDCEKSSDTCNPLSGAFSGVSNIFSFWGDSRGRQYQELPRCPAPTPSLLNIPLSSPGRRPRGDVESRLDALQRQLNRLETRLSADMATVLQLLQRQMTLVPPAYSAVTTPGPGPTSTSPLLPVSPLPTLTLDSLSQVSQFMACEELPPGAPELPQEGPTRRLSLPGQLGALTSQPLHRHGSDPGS
row,SMILES,"hERG current change (%, negative = inhibition) at 10uM"
1,CC(NCc1ccc(OCC(N)=O)cc1)C12CC3CC(CC(C3)C1)C2.Cl (centres unmarked),-11.2%
2,O=C(COC(=O)c1ccc2ncsc2c1)NCc1ccc(Cl)cc1,-4.62%
3,O=C(O)c1ccccc1C(=O)c1ccc(Sc2ccc(Cl)cc2)c([N+](=O)[O-])c1,6.94%
4,Cc1cccc(C)c1NC(=O)CSc1nnc(Cn2nnc(-c3ccccc3)n2)n1-c1ccccc1,-22.3%
5,Cc1cc(C)nc(-n2nc(C)cc2NC(=O)CN2CCC(C)CC2)n1,-65.6%
6,CCCCNC(=O)c1cc2c(-c3ccc(Cl)cc3)nn(C)c2s1,-7.09%
7,CCOC(=O)C(=CNc1ncccc1C)C(=O)OCC,1.51%
8,CC(=O)Oc1cc2c(C(=O)NCCCN3CCOCC3)c(C)oc2c2ccccc12,-18.2%
9,Cc1cccn2c(=O)c3cc(C(=O)N4CCOCC4)n(C)c3nc12,-32.1%
10,N#Cc1ccc(S(=O)(=O)N2CCC(N3CCCCC3)CC2)cc1,-58.3%
11,CC[n+]1cccc(-c2nc3ccccc3s2)c1.[I-],-0.683%
12,COc1cc(C)ccc1OCCOc1c(C)cccc1Cl,2.01%
13,Cn1c(C(=O)N2CCN(c3nc4ccccc4s3)CC2)cc2sccc21,-8.35%
14,CC(C)(C)n1nnnc1C(c1cccnc1)N1CCN(C(=O)c2ccco2)CC1 (centres unmarked),-15.1%
15,COc1ccc2oc(C(=O)CCC(=O)O)c(N)c2c1,4.93%
16,O=C(COc1ccccc1)N1CCN(C(=O)c2ccc([N+](=O)[O-])cc2)CC1,-62.4%
17,COC(=O)c1ccc(NC(=O)C2CCCN(S(=O)(=O)c3cnc[nH]3)C2)cc1 (centres unmarked),3.35%
18,Cc1ccc(NC(=O)C[n+]2cc(-c3ccc(C)cc3)n3c2CCC3)cc1.[Cl-],-70%
19,Cc1ccc(Cn2c(CCC(=O)O)nc3ncccc3c2=O)cc1,13.4%
20,COc1ccccc1CNc1ccc2nnc(CCNC(=O)c3ccc(C)cc3)n2n1,-0.303%
21,COc1cc(NC(=O)CSCc2ccccc2)c(C(=O)O)cc1OC,11.2%
22,O=C(NCC1CC1)Nc1ccc(Cl)cc1,17.7%
23,O=C(CN1CCCCC1)N=Nc1c(O)[nH]c2ccccc12,4.68%
24,O=C(Cc1cccc2ccccc12)NCC1CCCO1 (centres unmarked),-5.85%
25,CN1CCN(c2nc3c(c(=O)[nH]c(=O)n3C)n2Cc2cccc3ccccc23)CC1,-27.6%
26,COc1ccc(C(=O)NCCNc2nc3cc(C)c(C)cc3cc2C)cc1,7.22%
27,CCn1c(=O)cc(OCC(=O)O)c2ccccc21,10.6%

row,SMILES,"hERG current change (%, negative = inhibition) at 10uM"
1,CCC(=O)N(CCc1ccccc1)Cc1cc2cccc(C)c2[nH]c1=O,-14.4%
2,Cc1cc(C(=O)N2CCN(c3ncccn3)CC2)cs1,-15.6%
3,COc1ccc(CN(C)CC2CCCN(CCc3ccccc3C)C2)cc1O (centres unmarked),-53.8%
4,CCn1c(-c2ccco2)n[nH]c1=S,12%
5,O=C(NCCNc1ccc([N+](=O)[O-])cc1)c1ccco1,-23.7%
6,Cn1c2c(c(=O)c3ccccc31)CCCC2,-4.88%
7,O=C(CSc1nncn1-c1ccccn1)Nc1ccccc1Cl,4.16%
8,CCCCNC(=S)Nc1ccc(F)cc1,20.6%
9,C=CCn1c(SCCC#N)nnc1-c1ccncc1,-4.28%
10,CN1/C(=C\P(=O)(N(C)C)N(C)C)C(C)(C)c2ccccc21,-6.64%
11,Cc1nn(-c2ccccc2)c(Cl)c1C(=O)NCCCCNC(=O)c1c(C)nn(-c2ccccc2)c1Cl,-2.76%
12,CC1CCN(CC(CS(=O)(=O)c2ccc([N+](=O)[O-])cc2)N2CCC(C)CC2)CC1 (centres unmarked),-62.1%
13,CNS(=O)(=O)c1cccc(C(=O)NCC(c2cccs2)N(C)C)c1 (centres unmarked),-5.25%
14,CCn1cc(CN2CCc3c([nH]c4ccccc34)C2c2cccc(O)c2)c(C)n1 (centres unmarked),-18.8%
15,CC(=O)Nc1cccc(C(=O)Nc2ccccc2N2CCOCC2)c1,-0.962%
16,Oc1oc(-c2ccccc2)nc1C=NCc1ccncc1,-7.6%
17,C/C(=N/NC(=O)CN1CCN(Cc2ccccc2Cl)CC1)c1cccs1,-17.8%
18,O=C(Cn1cc2c(n1)CCCCC2)NC1CCN(Cc2ccccc2)CC1,-58.5%
19,COc1cc2c(cc1OC)C(c1ccccc1)N(C(=O)c1ccccc1)CC2 (centres unmarked),-13.1%
20,CC(C)C(c1nnnn1Cc1ccc(F)cc1)N1CCN(C2CCCCC2)CC1 (centres unmarked),-61.3%
21,CCOC(=O)N1CCN(S(=O)(=O)c2cc(-c3nn4c(C)nnc4c4ccccc34)ccc2C)CC1,-29%
22,CCOc1ccccc1CN1CCN(Cc2ccon2)CC1CCO (centres unmarked),-42.6%
23,Cc1cc(C)cc(NC(=S)NC2CC3CCCC(C2)N3Cc2cccs2)c1 (centres unmarked),-52.9%
24,CC(C)N(CCNS(=O)(=O)c1ccc(Cl)cc1)C(C)C.Cl,-28.1%
25,COc1ccc(CCN2CCCC(CN(C)Cc3cc(Cl)c(O)c(OC)c3)C2)cc1 (centres unmarked),-65.7%
26,Cc1cccc(NC(=O)CSCC(=O)Nc2ccc(S(=O)(=O)N3CCOCC3)cc2)c1,-5.21%
27,COc1cc(CC(=O)OCC(=O)Nc2cc([N+](=O)[O-])ccc2F)cc(OC)c1OC,-38.9%

row,SMILES,"hERG current change (%, negative = inhibition) at 10uM"
1,CCC(=O)N(CC)c1nc(-c2cc(OC)ccc2OC)cs1,15%
2,O=C(c1ccco1)N1CCN(C(=O)c2cc(-c3ccccc3F)no2)CC1,-15.8%
3,COc1ccc(CNC(=O)CN(C)Cc2ccc(SC)cc2)cc1,-65.2%
4,CC(=O)c1ccccc1NC(=O)COC(=O)C1CCCN1S(=O)(=O)c1ccccc1F (centres unmarked),-0.476%
5,CCNc1nc(NCC)nc(N(C#N)CCOc2ccccc2)n1,-55.1%
6,CCCC(=O)Nc1cccc(NC(=O)c2ccc3c(c2)OCO3)c1,-52.3%
7,Cc1ccc(CNC(=O)C2CCC(=O)N2Cc2ccccc2Cl)cc1 (centres unmarked),2.52%
8,CCOC(=O)NC(c1ccc(C(C)C)cc1)C(Cl)(Cl)Cl (centres unmarked),1.44%
9,O=[N+]([O-])c1ccc(-c2nc3ccc([N+](=O)[O-])cc3[nH]2)cc1,-27.9%
10,Cc1ccc(OCc2cc(C(=O)N3CCC(Oc4cccnc4)CC3)no2)cc1C,-56.7%
11,Cc1cc(N)n(Cc2cccs2)n1,-2.95%
12,Cc1ccccc1NC(=O)CSc1nnc2ccc(-c3cccnc3)nn12,-33%
13,Cc1ccc(CNC(=O)CCn2cc(-c3ccc(C)cc3)nc2-c2ccncc2)cc1,-45.1%
14,CCOC(=O)N1CCC(N2Cc3cccc(C(=O)NCc4ccccn4)c3C2=O)CC1,-34.5%
15,CCc1nnc(NS(=O)(=O)c2ccc(N=Cc3c(C)[nH]n(-c4cccc(Cl)c4)c3=O)cc2)s1,10.4%
16,CCCn1c2ccccc2c2nc3ccccc3nc21,13%
17,Cc1ccc(NC(=O)COC(=O)Cn2c(C)csc2=O)cc1C,2.05%
18,CCCc1cc(=O)oc2cc(C)cc(OCC(=O)Nc3cccnc3)c12,-0.927%
19,CCOc1ccccc1-c1nnc(SCC(=O)NC2(C#N)CCCC2)o1,-19.2%
20,Cc1ccn2c(=O)nc(SCc3cccc(C(F)(F)F)c3)nc2c1,-51.5%
21,CCOc1ccc(Br)cc1/C(C)=N\NC1=NCCN1.Cl,-48.6%
22,O=C(NC(=S)NCCN1CCOCC1)c1ccc(Cl)cc1,-13.2%
23,Cc1cc(N2CCCC2)nc(-c2ccccc2O)n1,-1.15%
24,COc1cc(S(=O)(=O)NCc2ccncc2)c(OC)cc1Cl,6.57%
25,CC[n+]1c(S(=O)(=O)[O-])ccc2ccc(C)cc21,6.26%
26,COc1ccc(N2CCN(C(=O)c3ccccc3F)CC2)c([N+](=O)[O-])c1,-51.3%
